Results from PubChem BioAssay (NCI).
Compounds without any hit were thinned out: in the full panel of roughly 83,000, 20% have a hit.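 The test compound was applied at a single concentration to cells in 96-well plates for 48 hours, and percent growth was recorded.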 Activity calls are given as the source filed them. Rule for the calls: active = growth percent below 10; inactive = the rest.

Tests used:
Assay in all cases: NCI-60 one-dose screen, 48 h (100 = growth as untreated, 0 = no growth, -100 = all killed)
Details in all cases: 10 µM
[1] = test system: DU-145 prostate
[2] = test system: K-562 leukemia
[3] = test system: MALME-3M melanoma
[4] = test system: MDA-MB-231 breast
[5] = test system: SF-268 CNS
[6] = test system: SF-295 CNS
[7] = test system: SF-539 CNS
[8] = test system: UACC-257 melanoma
[9] = test system: M14 melanoma
[10] = test system: HCT-15 colon
[11] = test system: HT29 colon
[12] = test system: SNB-75 CNS
[13] = test system: SNB-19 CNS
[14] = test system: U251 CNS
[15] = test system: PC-3 prostate
[16] = test system: SK-MEL-5 melanoma
[17] = test system: UACC-62 melanoma
[18] = test system: LOX IMVI melanoma
[19] = test system: SK-MEL-28 melanoma

Measured: growth

CC1(c2ccccc2)NC(=O)N(CC(=O)Nc2ccc(C(=O)/C=C/c3ccccc3)cc2)C1=O (stereo not drawn)
active: [10] 2.92% | [11] -23% | [14] -15.2% | [18] -72%
inactive: [1] 62.1% | [2] 22.4% | [3] 77.6% | [4] 67.7% | [5] 52.2% | [6] 50.9% | [7] 43.3% | [8] 63.5% | [9] 48.2% | [12] 72.1% | [13] 66.1% | [15] 31.6% | [16] 20.4% | [17] 36.5% | [19] 62.3%

O=c1oc2ccccc2cc1-c1csc(N=Nc2c(O)[nH]c3ccc(Br)cc23)n1
inactive: [1] 94.2% | [2] 103% | [3] 56.3% | [4] 56.5% | [5] 51.2% | [6] 39.5% | [7] 35.6% | [8] 105% | [9] 97.5% | [10] 97% | [11] 109% | [12] 96.1% | [13] 29% | [14] 40.4% | [15] 89.1% | [16] 98.1% | [17] 78.1% | [18] 62.8% | [19] 105%

CCCCSc1nc(Nc2ccc(/C(C)=N/NC(N)=S)cc2)c(C#N)c(-c2ccc(OC)cc2)n1
active: [3] -39.6% | [4] -11.4% | [7] -55.4% | [18] -10.1%
inactive: [1] 61.5% | [2] 78.2% | [5] 56.6% | [6] 69.7% | [8] 74.9% | [9] 39.3% | [10] 75.9% | [11] 86.7% | [12] 37.7% | [13] 63.8% | [14] 22.8% | [15] 85.2% | [16] 46.2% | [17] 44.7% | [19] 90.5%

O=C(CSc1nnc(-c2ccc3nc(-c4ccccc4)[nH]c3c2)o1)Nc1ccc(Br)cc1
inactive: [1] 78.2% | [2] 18.4% | [4] 52.3% | [5] 87.8% | [6] 74.3% | [8] 98.8% | [9] 52.3% | [10] 38.1% | [11] 64.9% | [12] 99.1% | [13] 49.7% | [14] 11.5% | [15] 61.4% | [16] 86.9% | [17] 59.8% | [19] 76.9%
active: [3] 5.76% | [7] 8.7% | [18] -4.8%

COc1ccc(NC(=O)CSc2nnc(-c3ccc4nc(-c5ccc(Cl)cc5)[nH]c4c3)o2)cc1
active: [3] -81.7% | [14] -15.3% | [17] 7.61%
inactive: [1] 55.4% | [2] 14.7% | [4] 20.5% | [5] 48% | [6] 26.1% | [7] 50.5% | [8] 71.5% | [9] 14.8% | [10] 29.9% | [11] 34.6% | [12] 112% | [13] 33.7% | [15] 51.9% | [16] 16.1% | [18] 16.6% | [19] 10.1%

N#Cc1ccc(-c2nn(-c3ccc(C(=O)O)cc3)cc2CNc2cc(Cl)cc(Cl)c2)cc1
inactive: [1] 65.4% | [2] 43.7% | [3] 80.1% | [4] 80.2% | [5] 53.3% | [6] 38.4% | [7] 30.6% | [8] 60.2% | [9] 34.5% | [10] 25.6% | [11] 39.7% | [12] 78.5% | [13] 55.8% | [14] 32.8% | [15] 33.6% | [16] 23.9% | [17] 28.5% | [19] 18.1%
active: [18] 7.12%

O=C(Nc1cccc(C(F)(F)F)c1)c1cncc(C#Cc2cnc3ccc(N4CCOCC4)nn23)c1
active: [1] 0.548% | [2] 9.1% | [3] -29.7% | [4] -8.01% | [5] -31% | [6] -8.57% | [7] -88.1% | [8] 3.22% | [9] -49.3% | [10] -16.7% | [11] 5.68% | [12] -39.9% | [13] -6.03% | [14] -3.92% | [15] 6.2% | [16] -66.9% | [17] -22.1% | [18] -87.9% | [19] -17.8%

CCCn1c(=O)c2[nH]c(-c3ccc(OCc4nc5ccc(F)cc5[nH]4)cc3)nc2n(CCC)c1=O
inactive: [1] 34.2% | [2] 34.9% | [5] 46.5% | [6] 10.6% | [8] 31.9% | [9] 44.7% | [10] 28.7% | [11] 26.7% | [13] 50.4% | [15] 36.3% | [19] 38%
active: [3] -52.2% | [4] -46.7% | [7] -68.9% | [12] -23.5% | [14] 0.191% | [16] -22.5% | [17] 3.86% | [18] -29.3%

Clc1cccc(N/N=C/c2c[nH]c3ccccc23)n1
active: [4] -0.126% | [7] 6.26%
inactive: [1] 48.7% | [2] 13.8% | [3] 50.6% | [5] 19.9% | [6] 49.5% | [8] 68% | [9] 43.6% | [10] 18.9% | [11] 30.4% | [12] 15.5% | [13] 43.2% | [14] 34.7% | [15] 25.2% | [16] 41.7% | [17] 55.1% | [18] 17.9% | [19] 79.8%

Cc1noc2c(Cc3ccc([N+](=O)[O-])cc3)nn(CC(=O)N/N=C/c3ccc(Br)cc3)c(=O)c12
inactive: [1] 74.9% | [2] 88.7% | [3] 66% | [4] 46.4% | [5] 72.1% | [6] 89.5% | [7] 26.1% | [8] 106% | [9] 93.4% | [10] 94.8% | [11] 86.1% | [12] 104% | [13] 69.6% | [14] 70.4% | [15] 78.1% | [16] 92% | [17] 80.1% | [18] 52.2% | [19] 96.4%

CN(C)c1ccc(/C=C/C(=O)c2ccc(NC(=O)CN3C(=O)NC(C)(c4ccccc4)C3=O)cc2)cc1 (stereo not drawn)
inactive: [1] 75.3% | [2] 27.9% | [3] 80.3% | [4] 68.1% | [5] 57.9% | [6] 54.9% | [7] 55.2% | [8] 62.9% | [9] 51.5% | [10] 26.9% | [11] 19.5% | [12] 80.6% | [13] 70.5% | [14] 46% | [15] 43.3% | [16] 23.2% | [17] 46.6% | [18] 41.4% | [19] 70.7%

CC(=O)NS(=O)(=O)c1ccc(NC(=O)CSC2=NC(c3ccccc3)C(C(C)=O)=C(C)N2)cc1 (stereo not drawn)
inactive: [1] 120% | [2] 104% | [3] 103% | [4] 110% | [5] 107% | [6] 101% | [7] 107% | [8] 106% | [9] 107% | [10] 101% | [11] 114% | [12] 99% | [13] 104% | [14] 116% | [15] 110% | [16] 101% | [17] 98.5% | [18] 94.9% | [19] 107%
